Bioassay records as filed in PubChem.
FMDV antiviral – blocks foot and mouth disease virus; FMDV antiviral cell-based qHTS; Potency, µM (doses to about 57.9 µM), for the others: top-dose activity change, negative = inhibition, usual class: inhibitors; actives 1.2% (n = 410,000); AID 1159524; calls by dose curve; tested in HEK293T cells; note: read-out not given here; potency is the fitted concentration of half-maximal effect; nearly all actives have a fitted effect of over 45% in size
VACV Venus inh – vaccinia inhibition (Venus reporter); actives 0.46% (n = 330,000); Potency, µM (series often up to 36.5 µM), for the others: at the highest dose activity change, negative = inhibition, most hits filed as inhibitors; Vaccinia virus Venus reporter expression, fluorescence; calls by dose curve; tested in A549 cells; note: potency is the fitted concentration of half-maximal effect; nearly all actives have a fitted effect of over 30% in size
Vaccinia mCherry – vaccinia inhibition (mCherry reporter). Potency, µM (series often up to 36.5 µM), for inactives: top-dose activity change, negative = inhibition, actives largely listed as inhibitors. Vaccinia virus mCherry reporter infection, fluorescence. actives 0.63% (n = 310,000). AID 720579; calls by dose curve; tested in A549 cells; note: potency is the fitted concentration of half-maximal effect; nearly all actives have a fitted effect of over 35% in size
Marburg entry inh – inhibitors of Marburg virus binding or cell entry; Marburg virus pseudotyped entry inhibition, cell reporter; Potency, µM (doses to about 37.8 µM), inactives show at the top dose activity change, negative = inhibition, usual class: inhibitors; actives 1.8% (n = 300,000); calls by dose curve; tested in HEK293 cells; note: potency is the fitted concentration of half-maximal effect
HCMV antiviral – blocks human cytomegalovirus replication | actives 4.5% (n = 410,000) | AID 1259415 | activity change, negative = inhibition, % at 57.5 µM | HFF cells, HCMV-luciferase reporter, 72 h; hits give low values; in the data active = activity change below about -60%; inconclusive = no clear call, values can overlap the other calls; inactive = above about -39%
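Inhibition of viral replication was scored as loss of reporter luminescence in HFFs infected with HCMV-luciferase (MOI 1 PFU/cell) for 72 h; compounds tested at 2 doses, normalized to buffer and Salinomycin controls.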
LASV entry inh – Lassa virus entry inhibition; Lassa virus pseudotype entry inhibition, cell reporter; Potency, µM (titrated, usually from 37.9 µM), inactives show at the top dose activity change, negative = inhibition, usual class: inhibitors; actives 1.2% (n = 300,000); AID 540256; calls by dose curve; tested in HEK293 cells; note: potency is the fitted concentration of half-maximal effect; nearly all actives have a fitted effect of over 50% in size
Starred values were filed as active, the others as inactive; [ ] = remark or other dose. Rows were chosen to be rich in hits. Some 6.5% of all compounds tested hit in one or more screens of this group. % is set by controls: 0 for no effect and ±100 for the full control effect.

How did Nc1c2ccccc2nc2ccccc12 do in these assays?
FMDV antiviral: inconclusive; VACV Venus inh: 10µM*; Vaccinia mCherry: inconclusive; Marburg entry inh: inconclusive; HCMV antiviral: -99*; LASV entry inh: inconclusive

What do the screens show for `COc1ccc(NS(=O)(=O)c2ccc3[nH]c4c(c3c2)CCCCC4)cc1`?
FMDV antiviral: -1%; VACV Venus inh: -26%; Vaccinia mCherry: -4%; HCMV antiviral: -9; LASV entry inh: -3%[46.1 µM]

What do the screens show for `CCOC(=O)C(Cc1ccccc1)(Nc1ccccc1)C(O)c1ccc([N+](=O)[O-])cc1` (stereo not given)?
HCMV antiviral: 23

How did O=C(Nc1ccc(-c2nnc3n2CCCCC3)cc1)c1cc2ccccc2o1 do in these assays?
FMDV antiviral: -27%; VACV Venus inh: -4%; Vaccinia mCherry: inactive; Marburg entry inh: -6%[46.1 µM]; HCMV antiviral: -33; LASV entry inh: 8%

How did O=C(Nc1cccc(Cl)c1)c1ccc(NCCCN2CCOCC2)c([N+](=O)[O-])c1 do in these assays?
FMDV antiviral: inconclusive; VACV Venus inh: inconclusive; Vaccinia mCherry: -15%[1.46 µM]; Marburg entry inh: 10µM*; HCMV antiviral: inconclusive; LASV entry inh: inconclusive

How did Cc1ccc(-n2c(=O)[nH]c3sc4c(c3c2=O)CCCC4)cc1 do in these assays?
FMDV antiviral: -21%; VACV Venus inh: 5%; Vaccinia mCherry: 3%; Marburg entry inh: -1%[46.1 µM]; HCMV antiviral: 11; LASV entry inh: 11%[46.1 µM]

Results for COc1ccc(CNC(=O)CN2CCC(C(=O)c3ccc(OC)cc3)CC2)cc1 ?
FMDV antiviral: inconclusive; Marburg entry inh: -20%; HCMV antiviral: -78*; LASV entry inh: inconclusive

Results for Cc1ccc(-n2ncc3c(=O)[nH]c(SC(C)C)nc32)cc1 ?
FMDV antiviral: -20%; VACV Venus inh: -13%; Vaccinia mCherry: -18%; Marburg entry inh: -10%; HCMV antiviral: -96*; LASV entry inh: 6%

Results for OCc1ccccc1SSc1ccccc1CO ?
FMDV antiviral: -25%; VACV Venus inh: -2%[7.34 µM]; Vaccinia mCherry: inactive[7.34 µM]; Marburg entry inh: -28%[46.1 µM]; HCMV antiviral: -98*; LASV entry inh: inconclusive

What do the screens show for `CC(C)CC(=O)Nc1c(C(=O)N2CCN(c3ccccc3F)CC2)oc2ccccc12`?
FMDV antiviral: 54%; VACV Venus inh: -7%[7.34 µM]; Vaccinia mCherry: -14%[7.34 µM]; Marburg entry inh: inconclusive; HCMV antiviral: -2; LASV entry inh: inconclusive

What do the screens show for `COc1cccc(CN2C(=O)NC(C)(C3CCN(Cc4ccc(C)o4)CC3)C2=O)c1OC` (stereo not given)?
FMDV antiviral: -17%; VACV Venus inh: -20%; Vaccinia mCherry: -24%

How did O=C(Nc1ccc(Oc2ccc3nc(NC(=O)c4ccccc4)[nH]c3c2)cc1)Nc1cc(C(F)(F)F)ccc1F do in these assays?
LASV entry inh: 6.3µM*

What do the screens show for `CC(=O)Oc1c(-c2ccccc2)oc2c(CC=C(C)C)c3c(c(OC(C)=O)c2c1=O)C=CC(C)(C)O3`?
FMDV antiviral: -6%; VACV Venus inh: 16%; Vaccinia mCherry: -2%

What do the screens show for `Cc1cc(N2CCN(C)CC2)nc2ccc(NC(=O)Nc3ccccc3Cl)cc12`?
FMDV antiviral: 20%; VACV Venus inh: -11%; Vaccinia mCherry: -9%; HCMV antiviral: -100*; LASV entry inh: inconclusive

How did COc1ccc(C(=O)N/N=C(/C)c2cccc(NC(=O)c3ccccc3F)c2)cc1 do in these assays?
FMDV antiviral: 4%; VACV Venus inh: -4%; Vaccinia mCherry: -19%; Marburg entry inh: 18%; HCMV antiviral: 15; LASV entry inh: -3%

What do the screens show for `O=C(Nc1ccc(C(F)(F)F)cc1)c1cc(-c2cccnc2)nc2ccc(Br)cc12`?
FMDV antiviral: 1%; Marburg entry inh: inconclusive; HCMV antiviral: inconclusive; LASV entry inh: -3%

How did COc1cc2c(cc1OC)C1CC(=O)C(CC(C)C)CN1CC2 (stereo not given) do in these assays?
FMDV antiviral: -27%; VACV Venus inh: -6%; Vaccinia mCherry: inactive; Marburg entry inh: inconclusive; HCMV antiviral: -62*; LASV entry inh: inconclusive

How did CCOc1cc(/C=C/c2cccc[n+]2C)ccc1OCC(=O)Nc1ccc(C)cc1 do in these assays?
FMDV antiviral: -2%; VACV Venus inh: -12%; Vaccinia mCherry: -10%; Marburg entry inh: -22%[46.1 µM]; HCMV antiviral: -95*; LASV entry inh: -25%[46.1 µM]

What do the screens show for `COc1ccccc1CN(Cc1nc2ccccc2c(=O)[nH]1)C(=O)Nc1ccc(C)cc1`?
VACV Venus inh: -10%; Vaccinia mCherry: inactive; Marburg entry inh: -19%; HCMV antiviral: -28; LASV entry inh: -10%

Results for COc1ccc(CNC(=O)Nc2ccc3c(c2)N(C)C(=O)c2ccccc2S3)cc1OC ?
FMDV antiviral: inconclusive; VACV Venus inh: -13%; Vaccinia mCherry: -14%; Marburg entry inh: 1%[46.1 µM]; HCMV antiviral: inconclusive; LASV entry inh: -16%[46.1 µM]

How did COCCOC(=O)c1c(C)oc2c1cc(NS(=O)(=O)c1ccc(Cl)c(C)c1)c1ccccc12 do in these assays?
FMDV antiviral: -11%; VACV Venus inh: 2%; Vaccinia mCherry: -8%; Marburg entry inh: inconclusive; HCMV antiviral: 15; LASV entry inh: inconclusive

How did CCc1c(C)nc2ncnn2c1NCCc1ccc(OC)c(OC)c1 do in these assays?
FMDV antiviral: inconclusive; Marburg entry inh: -1%; HCMV antiviral: -73*; LASV entry inh: -25%

What do the screens show for `NCCCn1c(C(=O)c2cc(Cl)c(N)c(Cl)c2)c2ccc(C(F)(F)F)cc2[n+]1[O-]`?
FMDV antiviral: -22%; VACV Venus inh: inconclusive; Vaccinia mCherry: -16%; HCMV antiviral: 29

Results for Cc1cccc2cc(C#N)c(NCCNC(=O)COc3ccccc3)nc12 ?
FMDV antiviral: -18%; HCMV antiviral: -23

Results for CN(C)c1ccc(C(=O)N/N=C/c2cc(Br)cc(Br)c2O)cc1 ?
FMDV antiviral: -15%; VACV Venus inh: -36%; Vaccinia mCherry: -39%; Marburg entry inh: inconclusive; HCMV antiviral: -90*; LASV entry inh: inconclusive

What do the screens show for `Cc1ccn2c(NC3CCCC3)c(-c3ccncc3)nc2c1`?
FMDV antiviral: 0%; HCMV antiviral: 0

Results for CCOc1ccc(C2c3c(-c4ccc(C)cc4)n[nH]c3C(=O)N2c2ccc(Cl)cc2)cc1 (stereo not given) ?
FMDV antiviral: -21%; VACV Venus inh: inconclusive; Vaccinia mCherry: inconclusive; Marburg entry inh: inconclusive; HCMV antiviral: -106*; LASV entry inh: inconclusive

How did N#Cc1ccc(CSC2=NCCN2)cc1 do in these assays?
FMDV antiviral: -28%; VACV Venus inh: -22%; Vaccinia mCherry: -22%; Marburg entry inh: inconclusive; HCMV antiviral: inconclusive; LASV entry inh: inconclusive

What do the screens show for `CCOC(=O)c1cc(C)n(-c2ccccc2)c1C`?
FMDV antiviral: 44%; VACV Venus inh: 1%[7.34 µM]; Vaccinia mCherry: 0%[7.34 µM]; Marburg entry inh: 28%[46.1 µM]; HCMV antiviral: -77*; LASV entry inh: -2%

How did COc1ccc(-n2c(=O)c(-c3ccccc3)nc3cnc(N4CCOCC4)nc32)cc1 do in these assays?
FMDV antiviral: -2%

How did O=C(CNC(=O)C1CCCCC1)OCC(=O)c1ccc(-c2ccccc2)cc1 do in these assays?
VACV Venus inh: -2%; Vaccinia mCherry: -13%
